HEK293 cAMP cs: counter-screen for TSHR agonists: cAMP increase in parental HEK293 | actives 2.5% (n = 73,000) | Potency, µM (titrated, usually from 57.1 µM), for the others: top-dose activation, actives largely listed as activators | AID 938 | parental HEK293 CNG cAMP sensor, membrane potential fluorescence; active = well fitted activation curve with a large enough effect; inconclusive = small, poorly fitted or top-dose-only effect; inactive = no such curve, though single readings can be large or run the other way; note: % of control where 0% means no effect; nearly all actives have a fitted effect of over 55% in size
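Counterscreen for endogenous-receptor signalling: CNG-channel HEK 293 cells report cAMP rise by membrane depolarization. After 60 min dye equilibration with 100 uM RO 20-1724, compounds incubated 30 min before bottom-read fluorescence at 590 nm.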
TSHR ag: activates the human thyroid stimulating hormone receptor; P16473; HEK293-CNG-TSHR cells (CNG channel as cAMP sensor), membrane potential dye, cAMP; Potency, µM (series often up to 57.1 µM), for inactives: top-dose activation, actives largely listed as activators; actives 0.48% (n = 73,000); AID 926; active = well fitted activation curve with a large enough effect in the main read-out, with a control signal flat, not every such curve was filed as active; inconclusive = small, poorly fitted or top-dose-only effect, or a change in a side signal; inactive = no such curve, though single readings can be large or run the other way; % of control where 0% means no effect;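 note: the control signal comes from parental cells without the receptor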
Target sequence (P16473 whole entry, looked up): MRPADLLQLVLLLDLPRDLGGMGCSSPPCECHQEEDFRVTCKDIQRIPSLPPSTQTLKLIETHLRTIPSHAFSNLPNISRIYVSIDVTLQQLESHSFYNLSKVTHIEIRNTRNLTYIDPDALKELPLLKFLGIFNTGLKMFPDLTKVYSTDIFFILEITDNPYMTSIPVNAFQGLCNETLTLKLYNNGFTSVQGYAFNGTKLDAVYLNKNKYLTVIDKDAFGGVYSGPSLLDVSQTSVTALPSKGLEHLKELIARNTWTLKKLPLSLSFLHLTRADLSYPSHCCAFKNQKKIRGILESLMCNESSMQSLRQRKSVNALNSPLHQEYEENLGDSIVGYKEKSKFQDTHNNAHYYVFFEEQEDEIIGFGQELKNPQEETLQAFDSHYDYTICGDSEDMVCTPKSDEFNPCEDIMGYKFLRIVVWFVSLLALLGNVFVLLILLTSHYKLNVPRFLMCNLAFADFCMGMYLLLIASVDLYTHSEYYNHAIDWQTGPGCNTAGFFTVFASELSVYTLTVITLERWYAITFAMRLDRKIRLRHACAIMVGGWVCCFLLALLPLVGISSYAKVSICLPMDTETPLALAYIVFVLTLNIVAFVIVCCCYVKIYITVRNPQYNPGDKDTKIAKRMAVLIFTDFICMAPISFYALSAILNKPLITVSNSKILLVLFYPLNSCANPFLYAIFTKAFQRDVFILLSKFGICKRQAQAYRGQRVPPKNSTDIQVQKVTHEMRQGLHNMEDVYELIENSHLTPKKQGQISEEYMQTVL
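HEK 293 cells stably expressing TSHR and a modified CNG channel, with CNG-only parental cells as counterscreen, were preloaded 60 min at room temperature with membrane potential dye containing 100 uM RO 20-1724. Compound exposure was 30 min, and depolarization was read as fluorescence at 590 nm.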
* = called active by the depositor; u = inconclusive; x = no result shown; [ ] = remark or other dose. Compounds with a hit are over-represented: about 2.9% of the library has one in this group of screens. Potency is the fitted concentration of half-maximal effect.

SMILES	HEK293 cAMP cs	TSHR ag
c1ccc(-c2cc3c(N4CCOCC4)ncnc3s2)cc1	22%	21%
CCCn1c(=O)c2ccccc2n2c(SCCOc3ccccc3)nnc12	10µM*	u
CN1CCN(c2nc3c(c(=O)n(C)c(=O)n3C)n2C)CC1	1%[11.4 µM]	4%[11.4 µM]
O=C(c1oc2ccccc2c1CSCc1ccccc1)N1CCN(c2ncccn2)CC1	10µM*	u
Cc1cc(NC(=O)c2cc(-c3ccncc3)nc3c(C)cccc23)no1	32µM*	u
COC(=O)NC(/C(C(=O)OC)=C(\C)NCc1ccccc1)c1ccco1 (stereo unspecified)	0%[11.4 µM]	-3%[11.4 µM]
O=S(=O)(NCc1ccccn1)c1cccc2cccnc12	16%	4%
O=c1c(-c2cccs2)nc2cnc(N3CCNCC3)nc2n1C1CC1	-15%	-7%
COC(=O)N1CCC2(CC1)CCN(c1ccccc1)CC2	19%	-2%
CN1CCN(c2ccc3nc(-c4ccc5nc(-c6ccc(O)cc6)[nH]c5c4)[nH]c3c2)CC1	6%[11.4 µM]	3%[11.4 µM]
C/C(CCC(=O)OC[C@@H]1O[C@H](C#Cc2ccccc2)C=C[C@@H]1Oc1ccc(C)cc1)=N/O[C@@H](C)c1cn([C@H]2COC[C@H]2O)nn1	11%[11.4 µM]	9%[11.4 µM]
COC(=O)[C@H]1C[C@@H]1[C@H](NC(C)=O)c1ccccc1	-5%	2%
CCc1cc2ccccc2nc1SCC(=O)Nc1cc(C)on1	25µM*	u
O=C(O)c1ccc(/C=N\N=C2c3ccccc3-c3ccccc32)cc1	27%[11.4 µM]	6%[11.4 µM]
CC(C)N(CCNC(=O)c1ccc(Cc2nc3ccccc3[nH]2)cc1)C(C)C	-13%	-4%
Brc1ccccc1-c1nnc(COc2ncnc3c2cnn3-c2ccccc2)o1	25µM*	u
Cc1ccc(OCCn2c(NC(=O)c3ccco3)nc3ccccc32)cc1	16µM*	u
CC(=O)N1[C@H](Cc2ccccc2)C=C[C@]1(C)C(=O)NCCN1CCOCC1	6%	-3%
COc1ccc(C(=O)c2coc3ccc(O)c(CN4CCOCC4)c23)cc1	16%	18%
CCCC(c1nnnn1Cc1ccc(OC)cc1)N1CCN(c2ccccc2OC)CC1 (stereo unspecified)	25µM*	u
CCOC(=O)CCc1c(C)c2ccc(OC(C)C(=O)OCC)c(C)c2oc1=O (stereo unspecified)	20µM*	u
CC(C)(C)NC[C@H](O)c1cc(O)cc(O)c1	16µM*	u
COc1cccc(NC(=O)c2ccccc2-c2nc(-c3ccccc3)no2)c1	10µM*	u
Cc1cc(C)nc(NC(=NCCc2c[nH]c3ccccc23)NC(=O)c2ccco2)n1	21%	5µM*
CCSC1(SCC)N=C(N)C2(C#N)C(c3ccccc3)NC(C)=C(C)C12C#N (stereo unspecified)	12%	25µM*
SMILES	HEK293 cAMP cs	TSHR ag
N#C[C@@H](Cc1ccc(O)c(O)c1)C(=O)N1CCc2ccccc21	-15%	-2%
CO/N=C\c1ccc(C(=O)N2[C@H](c3ccc(C)cc3)[C@@H](C)CC[C@H]2C(=O)OC)cc1	2µM*	u
Cc1cc(NC(=O)COc2cccc(C)c2C)no1	9%	8%
Cc1ccc2[nH]c(=O)c(CN(CCc3ccccc3)C(c3nnnn3Cc3ccco3)C(C)C)cc2c1 (stereo unspecified)	15%	11%
COc1ccc2c(c1)[C@]1(C)CCC[C@](C)(CO)[C@@H]1CC2	-6%	x
CCC(C)(C(=O)NC1CCCCC1)N(Cc1ccco1)C(=O)CC1NC(=O)NC1=O (stereo unspecified)	5%	3%
CCOC(=O)OCC1OC(C#Cc2ccccc2)C=CC1OC(=O)OCC (stereo unspecified)	-2%[11.4 µM]	0%[11.4 µM]
CCC(C)(C(=O)NC1CCCC1)N(C(=O)c1cnccn1)c1ccccc1 (stereo unspecified)	23%	24%
CCOC(=O)c1ccc2ncc(C(=O)OCC)c(NCc3ccco3)c2c1	25µM*	u
CC(C)(N=NC(C)(C)C1=NCCN1)C1=NCCN1	-1%[11.4 µM]	-3%[11.4 µM]
O=[N+]([O-])c1ccc(Cl)c(CNc2ncnc3c2ncn3[C@@H]2CCCCO2)c1	0%[11.4 µM]	0%[11.4 µM]
O=c1[nH]c(SCc2c(Cl)c(Cl)c(Cl)c(Cl)c2Cl)nc(=S)[nH]1	11%[11.4 µM]	1%[11.4 µM]
COc1cccc(-c2cc(N(C)Cc3ccco3)ncn2)c1	21%	-2%
Cc1cccc(N(CC(=O)NC2CCCCC2)C(=O)c2c(C)noc2C)c1	16µM*	u
COc1cc(C2SCCCCCCCCCCSC(c3ccc(O)c(OC)c3)SCCCCCCCCCCS2)ccc1O (stereo unspecified)	17%[11.4 µM]	x
CCCc1cc(=O)oc2cc3oc(C)c(C)c3cc12	25µM*	u
CC(=O)c1cccc(NC(=O)c2cc(-n3cnnc3)ccc2Cl)c1	2%	2%
CCOC(=O)C1=C(C)OC(N)=C(C#N)C1c1c(C)nn(-c2ccc(C)cc2)c1Cl (stereo unspecified)	15%	x
CCOC(=O)C1=NO[C@@]2(C=C(Br)C3(OCCCO3)[C@H]3O[C@H]32)C1	-9%[11.4 µM]	-5%[11.4 µM]
CC1(C)CC(=O)c2sc(N3CCCCC3)nc2C1	-4%	0%
COc1ccccc1OCCn1cc(C(=O)c2ccco2)c2ccccc21	25µM*	u
O=c1c(-c2ccc(Cl)cc2)nc2cnc(N3CCNCC3)nc2n1-c1ccccc1	-13%	1%
CN(C)c1ncc2nc(-c3cn(C)c4ccccc34)c(=O)n(C[C@H]3CCCO3)c2n1	-14%	8%
CCCc1nc(SCC(=O)Nc2cc(C)on2)c2ccccc2n1	-13%	8%
CN(C)/C=C/C(=O)c1nnn(C2CCCCC2)c1NC1CCCCC1	16µM*	u
SMILES	HEK293 cAMP cs	TSHR ag
CCOC(=O)C1C(=O)NC(N2CCCCC2)=NC1c1ccccc1 (stereo unspecified)	2%	9%
COc1cc2cc3c4c(cc(OC)c(OC)c4c2cc1OC)CCN3C	-63%	u
COc1ccc(Cl)cc1NC(=O)CN(C(=O)c1ccco1)C1CCCCC1	4µM*	u
COCC(=O)N1CCC2(CC1)CN(c1ccccn1)C2	16µM*	u
CCOC(=O)c1c(-c2cccs2)csc1NC(=O)CSc1ncn[nH]1	27%	x
Cc1nn(Cc2ccccc2)c(Cl)c1C(=O)OCc1nnc(-c2ccc(Cl)cc2)o1	25µM*	u
O=C(O)CCCC[C@@H]1SC[C@H]2NC(=O)N[C@H]12	-3%	-2%
CCC(c1nnnn1Cc1ccc2c(c1)OCO2)N1CCN(c2ccc(F)cc2)CC1 (stereo unspecified)	16µM*	u
CCCC(c1nnnn1Cc1ccccc1)N1CCN(c2ccccc2OC)CC1 (stereo unspecified)	10µM*	u
CCN(CC)C[C@@H](O)c1ccc2ccc3ccccc3c2c1	10%[11.4 µM]	8%[11.4 µM]
CC(C)c1ccc(S(=O)(=O)N2CCN(C(=O)c3cccc(F)c3)CC2)cc1	20µM*	u
CC[C@]1(O)C[C@@H]2CN(CCc3c([nH]c4ccccc34)[C@](C(=O)OC)(c3cc4c(cc3OC)N(C=O)[C@H]3[C@@](O)(C(=O)OC)[C@H](C(=O)OC)[C@@]5(CC)C=CCN6CC[C@]43[C@H]65)C2)C1	4%	2%
CCN(CC)c1ccc(/C=N/NC(=O)c2ccc(O)cc2)cc1	-34%	u
CC(=O)OCC(=O)NCc1ccc2c(c1)OCO2	-2%	0%
COc1ccc(CNc2n[nH]c(NCc3ccc(OC)c(OC)c3)n2)cc1OC	2%	2%

Screening results: PubChem, National Center for Advancing Translational Sciences (NCATS)
